Targets with a hit are over-represented here; the source holds about 6,500 in all. About 2% of all pairs of compound and target were hits. Values without a mark were called inactive.

37 targets from the supplement of paper PMC11006884 can be followed below.

UniProt P33981, sequence (P33981 whole entry, looked up): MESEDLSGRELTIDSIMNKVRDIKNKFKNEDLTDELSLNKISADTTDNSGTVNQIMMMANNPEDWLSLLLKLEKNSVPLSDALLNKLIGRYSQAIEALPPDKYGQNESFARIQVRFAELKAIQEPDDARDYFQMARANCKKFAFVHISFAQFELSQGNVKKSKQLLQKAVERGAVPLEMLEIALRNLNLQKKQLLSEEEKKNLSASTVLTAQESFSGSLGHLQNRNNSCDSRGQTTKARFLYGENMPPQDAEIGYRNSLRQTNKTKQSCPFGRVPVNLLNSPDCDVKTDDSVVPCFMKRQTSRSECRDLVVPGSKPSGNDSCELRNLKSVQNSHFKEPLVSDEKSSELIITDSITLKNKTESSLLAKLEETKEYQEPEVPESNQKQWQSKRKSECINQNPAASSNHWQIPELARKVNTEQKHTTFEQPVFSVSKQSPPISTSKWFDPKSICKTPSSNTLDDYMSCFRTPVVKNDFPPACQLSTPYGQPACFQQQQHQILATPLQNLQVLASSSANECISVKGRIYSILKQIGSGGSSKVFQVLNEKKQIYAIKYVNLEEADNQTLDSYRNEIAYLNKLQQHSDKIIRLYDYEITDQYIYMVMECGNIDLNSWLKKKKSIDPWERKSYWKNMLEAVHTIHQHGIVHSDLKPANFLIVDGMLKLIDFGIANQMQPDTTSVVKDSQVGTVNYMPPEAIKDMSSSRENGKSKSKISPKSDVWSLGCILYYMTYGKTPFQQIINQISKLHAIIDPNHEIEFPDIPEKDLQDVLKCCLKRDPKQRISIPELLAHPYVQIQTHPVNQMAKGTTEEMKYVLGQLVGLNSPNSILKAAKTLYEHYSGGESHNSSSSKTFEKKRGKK
UniProt P49588, sequence (P49588 whole entry, looked up): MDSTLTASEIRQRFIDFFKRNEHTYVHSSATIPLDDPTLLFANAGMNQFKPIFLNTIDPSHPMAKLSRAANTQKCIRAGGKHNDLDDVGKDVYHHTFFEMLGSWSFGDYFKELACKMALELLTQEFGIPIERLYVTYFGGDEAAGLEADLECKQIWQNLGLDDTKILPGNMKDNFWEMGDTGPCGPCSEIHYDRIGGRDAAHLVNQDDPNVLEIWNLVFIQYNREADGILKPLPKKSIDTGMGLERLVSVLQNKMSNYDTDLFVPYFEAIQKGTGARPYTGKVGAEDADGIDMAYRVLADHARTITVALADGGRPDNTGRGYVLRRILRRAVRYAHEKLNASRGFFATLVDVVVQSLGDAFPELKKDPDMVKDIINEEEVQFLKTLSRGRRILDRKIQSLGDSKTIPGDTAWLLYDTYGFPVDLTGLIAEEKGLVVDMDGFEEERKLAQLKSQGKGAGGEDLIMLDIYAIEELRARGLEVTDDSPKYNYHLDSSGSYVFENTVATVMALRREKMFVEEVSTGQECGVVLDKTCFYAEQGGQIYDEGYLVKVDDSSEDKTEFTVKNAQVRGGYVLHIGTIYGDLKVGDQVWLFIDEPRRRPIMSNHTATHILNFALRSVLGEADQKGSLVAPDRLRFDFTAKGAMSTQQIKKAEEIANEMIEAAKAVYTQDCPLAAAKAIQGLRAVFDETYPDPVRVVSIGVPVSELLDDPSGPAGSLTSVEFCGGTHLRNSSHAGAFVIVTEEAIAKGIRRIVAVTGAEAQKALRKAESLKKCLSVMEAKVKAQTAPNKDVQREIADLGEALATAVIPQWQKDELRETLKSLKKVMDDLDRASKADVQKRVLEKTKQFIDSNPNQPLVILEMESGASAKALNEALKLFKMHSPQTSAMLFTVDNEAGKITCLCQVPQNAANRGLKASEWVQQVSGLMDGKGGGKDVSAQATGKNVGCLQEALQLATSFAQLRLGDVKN
UniProt P09110, sequence (P09110 whole entry, looked up): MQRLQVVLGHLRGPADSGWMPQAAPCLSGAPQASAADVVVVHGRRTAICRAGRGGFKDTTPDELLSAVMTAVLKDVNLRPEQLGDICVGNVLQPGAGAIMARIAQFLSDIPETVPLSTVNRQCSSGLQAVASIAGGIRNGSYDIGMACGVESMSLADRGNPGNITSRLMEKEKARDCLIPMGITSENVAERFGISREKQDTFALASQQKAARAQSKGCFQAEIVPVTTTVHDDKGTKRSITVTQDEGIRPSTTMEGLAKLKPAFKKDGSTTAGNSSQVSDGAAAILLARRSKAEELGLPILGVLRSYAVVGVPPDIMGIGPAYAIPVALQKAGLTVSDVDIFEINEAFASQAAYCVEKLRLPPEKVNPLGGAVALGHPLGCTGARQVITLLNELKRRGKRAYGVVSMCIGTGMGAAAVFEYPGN
UniProt P14923, sequence (P14923 whole entry, looked up): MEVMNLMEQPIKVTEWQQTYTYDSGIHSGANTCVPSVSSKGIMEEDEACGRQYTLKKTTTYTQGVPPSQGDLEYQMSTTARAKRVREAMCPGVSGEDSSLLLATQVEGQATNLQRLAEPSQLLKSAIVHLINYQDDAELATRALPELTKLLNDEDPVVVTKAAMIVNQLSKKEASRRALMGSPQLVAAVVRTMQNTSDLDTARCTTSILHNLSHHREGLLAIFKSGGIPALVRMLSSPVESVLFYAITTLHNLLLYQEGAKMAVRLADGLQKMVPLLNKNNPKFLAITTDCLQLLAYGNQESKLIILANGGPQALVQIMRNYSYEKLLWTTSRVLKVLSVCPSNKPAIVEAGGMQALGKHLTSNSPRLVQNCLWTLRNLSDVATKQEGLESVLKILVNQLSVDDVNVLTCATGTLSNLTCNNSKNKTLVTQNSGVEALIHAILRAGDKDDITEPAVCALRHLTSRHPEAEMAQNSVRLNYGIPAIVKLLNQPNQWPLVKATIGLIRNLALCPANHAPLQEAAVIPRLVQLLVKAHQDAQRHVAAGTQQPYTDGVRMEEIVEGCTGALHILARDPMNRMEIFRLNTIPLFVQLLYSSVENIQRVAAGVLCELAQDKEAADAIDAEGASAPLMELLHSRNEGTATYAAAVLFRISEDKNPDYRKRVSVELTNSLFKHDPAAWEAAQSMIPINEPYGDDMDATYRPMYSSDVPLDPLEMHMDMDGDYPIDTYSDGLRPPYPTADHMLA
UniProt P13489, sequence (P13489 whole entry, looked up): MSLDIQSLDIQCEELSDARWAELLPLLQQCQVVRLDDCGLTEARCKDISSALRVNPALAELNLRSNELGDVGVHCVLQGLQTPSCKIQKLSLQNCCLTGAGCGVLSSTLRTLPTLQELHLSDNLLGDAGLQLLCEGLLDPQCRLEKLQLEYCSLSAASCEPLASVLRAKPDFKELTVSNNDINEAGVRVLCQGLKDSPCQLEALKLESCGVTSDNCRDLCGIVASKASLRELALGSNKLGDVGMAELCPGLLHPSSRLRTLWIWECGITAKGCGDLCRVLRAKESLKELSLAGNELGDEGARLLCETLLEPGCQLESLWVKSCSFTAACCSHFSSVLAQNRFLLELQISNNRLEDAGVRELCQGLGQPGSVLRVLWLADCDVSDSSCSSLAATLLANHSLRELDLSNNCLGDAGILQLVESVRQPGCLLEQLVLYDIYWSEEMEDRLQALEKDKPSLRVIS
UniProt P49589, sequence (P49589 whole entry): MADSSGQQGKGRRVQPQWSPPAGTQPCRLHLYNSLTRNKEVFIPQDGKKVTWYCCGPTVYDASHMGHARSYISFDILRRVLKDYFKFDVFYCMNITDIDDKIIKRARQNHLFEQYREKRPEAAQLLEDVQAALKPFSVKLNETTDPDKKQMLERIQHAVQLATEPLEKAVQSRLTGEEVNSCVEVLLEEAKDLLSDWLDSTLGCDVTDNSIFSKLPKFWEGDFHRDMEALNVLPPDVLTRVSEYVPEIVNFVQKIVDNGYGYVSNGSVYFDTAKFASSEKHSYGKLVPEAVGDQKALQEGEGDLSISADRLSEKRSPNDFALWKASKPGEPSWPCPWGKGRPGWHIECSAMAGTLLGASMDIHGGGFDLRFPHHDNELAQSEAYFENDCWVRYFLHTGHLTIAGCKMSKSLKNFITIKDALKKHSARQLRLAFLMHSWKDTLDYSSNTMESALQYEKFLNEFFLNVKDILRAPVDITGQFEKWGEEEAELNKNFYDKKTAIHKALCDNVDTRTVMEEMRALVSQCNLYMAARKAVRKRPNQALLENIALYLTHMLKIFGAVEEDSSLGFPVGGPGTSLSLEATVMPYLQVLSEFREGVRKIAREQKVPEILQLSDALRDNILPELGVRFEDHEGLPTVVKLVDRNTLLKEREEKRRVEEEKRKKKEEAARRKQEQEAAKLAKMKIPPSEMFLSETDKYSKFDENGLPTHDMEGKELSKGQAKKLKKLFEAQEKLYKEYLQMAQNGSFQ
UniProt P12277, sequence (P12277 whole entry): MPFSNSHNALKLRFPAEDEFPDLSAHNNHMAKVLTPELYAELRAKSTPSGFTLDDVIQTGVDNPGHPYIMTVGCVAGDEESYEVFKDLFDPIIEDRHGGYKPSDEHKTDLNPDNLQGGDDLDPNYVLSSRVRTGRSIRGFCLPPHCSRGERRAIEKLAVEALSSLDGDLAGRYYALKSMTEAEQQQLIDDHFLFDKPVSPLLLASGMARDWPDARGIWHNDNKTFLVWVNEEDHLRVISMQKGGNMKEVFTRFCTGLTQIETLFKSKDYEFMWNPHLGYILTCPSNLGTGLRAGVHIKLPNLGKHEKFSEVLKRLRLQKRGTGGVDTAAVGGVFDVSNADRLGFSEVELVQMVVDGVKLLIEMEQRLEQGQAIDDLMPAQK
UniProt P37802, sequence (P37802 whole entry, looked up): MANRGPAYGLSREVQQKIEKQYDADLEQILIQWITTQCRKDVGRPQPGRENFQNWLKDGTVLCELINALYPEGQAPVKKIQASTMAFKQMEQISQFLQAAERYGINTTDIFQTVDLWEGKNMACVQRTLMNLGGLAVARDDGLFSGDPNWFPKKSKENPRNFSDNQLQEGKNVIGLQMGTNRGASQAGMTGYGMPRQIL
UniProt P45973, sequence (P45973 whole entry, looked up): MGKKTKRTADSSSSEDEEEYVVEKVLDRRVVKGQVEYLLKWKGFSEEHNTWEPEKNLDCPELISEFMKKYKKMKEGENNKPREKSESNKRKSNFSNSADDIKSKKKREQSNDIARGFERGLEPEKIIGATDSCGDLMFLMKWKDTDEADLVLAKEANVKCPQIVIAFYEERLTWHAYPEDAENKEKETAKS

Compound in the assay: COC(=O)C#Cc1ccccc1 [methyl 3-phenylpropiolate]
The experiment in a line: log2 ratio of iodoacetamide-alkyne labeling of the cysteine site, DMSO over compound (competition); higher = stronger covalent engagement of the cysteine by the compound, active = 1 or more. The settings on record: 500 µM; treatment time 1 h; system: HEK293T cell lysate. An outline of the steps:
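HEK293T lysate (2 mg/mL) was incubated with electrophile (500 µM) or vehicle for 1 h at ambient temperature and then with iodoacetamide alkyne for 1 h. Labelled proteins were clicked to sCIP-TMT reagents, pooled, digested, enriched on streptavidin and measured by Orbitrap Eclipse LC-MS/MS with FAIMS, with FragPipe quantification. The per-cysteine log2 competition ratio is mean control-channel reporter intensity over mean compound-channel reporter intensity. Across three replicates with duplicate channels, cysteines quantified in only one replicate were excluded.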
Regarding CTSB C319 (UniProt P07858), the “log2 ratio of iodoacetamide-alkyne labeling” value (“log2 ratio” below) was 0.512.
As for UniProt P23610_C62, the “log2 ratio” value is 0.0767.
Consider FLNA C1453 (UniProt P21333), for which the “log2 ratio” value is 0.357.
In the case of CARS C27 (UniProt P49589), the “log2 ratio” value was 0.454.
Take TMPO C341 (UniProt P42166): the “log2 ratio” value was 1.77 (active).
Under VDAC2 C210 (UniProt P45880) stands 1.39 (active); under APEX1 C93 (UniProt P27695), 0.0645; under GMPS C137 (UniProt P49915), 0.217.
Take RRM1 C26 (UniProt P23921): the “log2 ratio” value was 0.0708.
On to DNAJA1 C149 (UniProt P31689), for which the “log2 ratio” value was 0.14.
With HNRNPM C694 (UniProt P52272), the “log2 ratio” value was 0.0717.
TTK C322 (UniProt P33981): the “log2 ratio” value was 1.29 (active).
In the case of IQGAP1 C781 (UniProt P46940) it was 0.821.
Regarding CKB C283 (UniProt P12277), the “log2 ratio” value is 0.217.
With LRPPRC C208 (UniProt P42704), the “log2 ratio” value is 0.123.
On to JUP C90 (UniProt P14923), for which the “log2 ratio” value was 0.305.
In the case of MCM3 C319 (UniProt P25205), the “log2 ratio” value is -0.032.
Turning to CBX5 C133 (UniProt P45973), the “log2 ratio” value was 0.17.
On to MSN C284 (UniProt P26038), for which the “log2 ratio” value is -0.16.
For the target ACAA2 C128 (UniProt P42765), the “log2 ratio” value is 1.22 (active).
With ATIC C363 (UniProt P31939), the “log2 ratio” value was 0.3.
Under ACAA2 C116 (UniProt P42765) stands 1.22 (active); under LATS1 C885 (UniProt O95835), 0.423.
Under FASN C1127 (UniProt P49327) stands 0.394; under CCT5 C377 (UniProt P48643), 0.18.
On to FLNA C478 (UniProt P21333), for which the “log2 ratio” value was 0.00171.
Turning to RPL9 C134 (UniProt P32969), the “log2 ratio” value was 0.0357.
Regarding IDH2 C154 (UniProt P48735), the “log2 ratio” value is 0.393.
With AARS C723 (UniProt P49588), the “log2 ratio” value was 0.264.
In the case of ACAA1 C177 (UniProt P09110), the “log2 ratio” value is 0.162.
On to RNH1 C75 (UniProt P13489), for which the “log2 ratio” value is 0.145.
EEF2 C812 (UniProt P13639): the “log2 ratio” value was 0.148.
Regarding COMT C241 (UniProt P21964), the “log2 ratio” value is 0.194.
OAT C253 (UniProt P04181): the “log2 ratio” value is 0.0787.
RPL3 C253 (UniProt P39023): the “log2 ratio” value is 0.582.
CASP3 C184 (UniProt P42574): the “log2 ratio” value was 0.259.
TAGLN2 C38 (UniProt P37802): the “log2 ratio” value was -0.0194.
